Experimental data: paper PMC4336329 (PLoS ONE, 2015)
The whole screen tested about 310,000 compounds, of which about 14,000 (4.5%) showed an effect of 50% or more. The effect is printed as a negative number. The entries come from a sample that favours strong results as a whole.

What follows are compounds tested against human ether-à-go-go-related gene (hERG) potassium channel (human, UniProt Q12809) (assay: primary screen, population patch clamp on CHO cells stably expressing hERG; higher = less effect of the substance).
Sequence of human ether-à-go-go-related gene (hERG) potassium channel (Q12809 whole entry, looked up): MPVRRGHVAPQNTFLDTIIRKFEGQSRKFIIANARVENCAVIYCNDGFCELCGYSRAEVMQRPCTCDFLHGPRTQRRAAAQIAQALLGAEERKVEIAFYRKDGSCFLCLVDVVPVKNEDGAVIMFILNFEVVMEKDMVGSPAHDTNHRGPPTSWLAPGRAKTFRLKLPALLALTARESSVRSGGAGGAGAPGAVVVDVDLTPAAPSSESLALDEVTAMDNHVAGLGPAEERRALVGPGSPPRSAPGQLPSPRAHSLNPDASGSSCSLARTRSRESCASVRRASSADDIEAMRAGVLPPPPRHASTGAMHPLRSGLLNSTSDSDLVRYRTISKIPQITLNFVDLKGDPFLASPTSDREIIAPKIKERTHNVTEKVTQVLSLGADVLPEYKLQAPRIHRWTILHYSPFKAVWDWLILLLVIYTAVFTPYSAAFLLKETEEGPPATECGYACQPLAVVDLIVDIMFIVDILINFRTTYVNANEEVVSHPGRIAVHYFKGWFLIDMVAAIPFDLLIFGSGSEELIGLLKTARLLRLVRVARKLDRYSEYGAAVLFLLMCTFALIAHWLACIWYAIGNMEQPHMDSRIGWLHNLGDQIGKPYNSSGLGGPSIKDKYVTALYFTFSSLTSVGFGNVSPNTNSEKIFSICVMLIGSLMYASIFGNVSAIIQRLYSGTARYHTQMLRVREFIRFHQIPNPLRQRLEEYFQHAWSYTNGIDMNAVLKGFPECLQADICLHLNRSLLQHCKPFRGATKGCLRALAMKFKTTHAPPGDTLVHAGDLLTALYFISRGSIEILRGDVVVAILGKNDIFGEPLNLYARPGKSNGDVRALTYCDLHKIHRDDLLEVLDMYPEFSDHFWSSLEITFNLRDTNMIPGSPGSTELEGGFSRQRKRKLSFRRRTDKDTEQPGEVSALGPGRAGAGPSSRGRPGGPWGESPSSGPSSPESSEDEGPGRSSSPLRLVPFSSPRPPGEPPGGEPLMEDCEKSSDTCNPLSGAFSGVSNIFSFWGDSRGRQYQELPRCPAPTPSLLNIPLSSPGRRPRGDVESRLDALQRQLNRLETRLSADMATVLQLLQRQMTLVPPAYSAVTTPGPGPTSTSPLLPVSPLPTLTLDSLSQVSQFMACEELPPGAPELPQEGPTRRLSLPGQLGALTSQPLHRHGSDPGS
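Also: peak tail current of the secondary pulse compared with the same well before compound.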

| SMILES | hERG current change (%, negative = inhibition) at 10uM |
| --- | --- |
| Cc1ccc(NC(=O)CSc2nnc(-c3cnccn3)n2Cc2ccco2)cc1 | -21.3% |
| COCCNC(=O)CCc1nc2cccnc2n1Cc1ccc(OC)cc1 | 8.65% |
| O=C(CN1CCC(n2nnc3cc(F)ccc32)CC1)NNC(=O)c1ccccc1 | -11.9% |
| COc1cccc(N2CCN(S(=O)(=O)c3ccc(-n4cnnn4)cc3)CC2)c1 | 16.6% |
| COc1ccc([C@H]2[C@@H](C#N)[C@H](C#N)N3CCCN23)cc1 | 14.2% |
| COc1ccccc1CCn1c(N)cc(=O)[nH]c1=O | 18.4% |
| CN1CCN(C(=O)/C=C/c2ccc([N+](=O)[O-])cc2)CC1 | -67% |
| COc1ccc(N2C(=O)CC(NC3CCCCNC3=O)C2=O)cc1 (stereo not drawn) | 8.59% |
| CCCC12CN3CC(C)(CN(C1)C3c1ccc([N+](=O)[O-])o1)C2=O (stereo not drawn) | -19.6% |
| C=C(C)CNC(=S)NN=C1c2ccccc2-c2ccccc21 | 6.79% |
| Cc1ccc(S(=O)(=O)N2CCN(c3nccnc3C#N)CC2)cc1 | -54.8% |
| COCCN1CC(CNC(=O)c2cc(COc3ccc(C)c(C)c3)on2)CC1=O (stereo not drawn) | -20.8% |
| O=C(Nc1ccc2nn(-c3ccccc3)nc2c1)c1ccc(Br)o1 | 7.88% |
| COc1cc(CCC(=O)N2CCN(c3ccc(N4CCOCC4)nn3)CC2)cc(OC)c1OC | -9.65% |
| COc1ccc(N2CCN(C(=O)c3cc4c(=O)n(Cc5ccccc5)ccc4nc3C)CC2)cc1 | -55.2% |
| O=C(Cn1cnnn1)NCc1ccccc1 | 29.6% |
| COc1cc2c(cc1OC)C(c1cccs1)N(C(=O)c1cccc(S(=O)(=O)N(C)C)c1)CC2 (stereo not drawn) | -70.7% |
| Cn1cc(CN2CCN(CCc3ccccc3)C(CCO)C2)cn1 (stereo not drawn) | 4.52% |
| COCCCNC(=S)Nc1ccc2nc3n(c(=O)c2c1)CCCCC3 | 7.89% |
| CCOC(=O)c1c(NC(=O)CSc2nnc(-c3cccc(C)c3)n2CC)sc(C(C)=O)c1C | -18.9% |

| SMILES | hERG current change (%, negative = inhibition) at 10uM |
| --- | --- |
| COc1ccccc1NC(=O)N1CCN(c2ccnc3cc(Cl)ccc23)CC1 | -80.5% |
| Cc1cc(C)nc(-n2nc(C)cc2NC(=O)C(C)C)n1 | 16.9% |
| CCOC(=O)C(C)On1c(-n2nc(C)cc2C)nc2ccccc2c1=O (stereo not drawn) | 9.29% |
| CCOc1ccc(CN2CCN(CCCn3cccn3)CC2CCO)cc1 (stereo not drawn) | -80.1% |
| Cc1ccc(N=Nc2c(N)n[nH]c2N)cc1 | 24.5% |
| CC(=O)N1CCN(CC(O)COc2ccc(OCc3ccccc3)cc2)CC1 (stereo not drawn) | -17.7% |
| CCN(CC)S(=O)(=O)c1ccc(N2CCCC2)c(NC(=O)CC(C)(C)C)c1 | -2.34% |
| CCOC(=O)c1c(C)c(C(=O)NCCN2CCOCC2)c(C)n1C | 15.1% |
| Cc1ccccc1NC(=S)N(CCCN1CCOCC1)Cc1cccs1 | -39.9% |
| COCCCNC(=O)Cn1cc(C(C)=O)c2ccccc21 | 17.7% |
| CCCCn1c(N)c(N(CC(C)C)C(=O)c2cccc(S(=O)(=O)N3CC(C)OC(C)C3)c2)c(=O)[nH]c1=O (stereo not drawn) | 21.6% |
| CCCCNC(=O)[C@H](CSCc1ccccc1)N1Cc2ccccc2C1=O | -68.5% |
| Cc1ccc(CCNC(=O)c2nn(C)c3c2CS(=O)(=O)c2ccccc2-3)cc1 | -39.7% |
| CN1CCN(C(=O)C23CCC(C)(C(=O)C2Br)C3(C)C)CC1 (stereo not drawn) | 1.95% |
| CCN1CCN(C(c2cccs2)C(C)NC(=S)Nc2cccc(C)c2C)CC1 (stereo not drawn) | -72.9% |
| CC(C)c1ccc(CN(C(=O)c2cc3ccccc3oc2=O)C2CCS(=O)(=O)C2)cc1 (stereo not drawn) | -62% |
| O=C(OCc1ccccc1F)c1ccc2c(c1)OCCO2 | 7.26% |
| CCOC(=O)/C=C1\SCC(=O)N1CC(=O)NC(C)C | 21.2% |
| COc1ccc(CCNC(=O)C2CC3Cn4c(nc5cc(C)c(C)cc54)C3N2C)cc1 (stereo not drawn) | -31.4% |
| CC(C)Cc1ccc(CN2CCCC(NC(=O)CCN3CCOCC3)C2)cc1 (stereo not drawn) | -37.4% |

| SMILES | hERG current change (%, negative = inhibition) at 10uM |
| --- | --- |
| CC1CCN(c2nc3c(c(=O)[nH]c(=O)n3C)n2CC(C)CSc2nnnn2-c2ccccc2)CC1 (stereo not drawn) | -57.6% |
| Cc1noc(C)c1COc1cccc(C(=O)N(C)Cc2nc3ccccc3c(=O)[nH]2)c1 | -23.5% |
| Cc1ccccc1-n1ncc2c1CC(C)(C)CC2NC(=O)C1=CC(=O)CC(C)(C)O1 (stereo not drawn) | -4.61% |
| CCOc1ncccc1C(=O)OCC(=O)c1ccccc1Br | 0.975% |
| CS(=O)(=O)Nc1ccc(C(=O)NCCSCc2ccccc2)cc1 | -45.1% |
| CCC(C)c1ccc(NC(=S)NC(C)C2CCCO2)cc1 (stereo not drawn) | -6.84% |
| CC(CC(=O)N(C)c1c(N)n(Cc2ccccc2)c(=O)[nH]c1=O)c1ccccc1 (stereo not drawn) | -23.3% |
| COc1ccc(CCNCc2c(OC)ccc3ccccc23)cc1.O=C(O)C(=O)O | -44.9% |
| Cc1ccc(CNC(=O)c2ccc3c(=O)n(CCCN4CCCC4=O)c(=S)[nH]c3c2)cc1 | 6.41% |
| CC1(C)Cc2c(cnn2-c2ccccc2)C(NC(=O)CCCn2cncn2)C1 (stereo not drawn) | -1.88% |
| CCCCN(CCCC)c1nc(-c2ccncc2)nc2ccccc12 | -0.281% |
| COc1cccc(CC2(CO)CCN(CC3=CC[C@H]4C[C@@H]3C4(C)C)CC2)c1 | -44.2% |
| O=C(Nc1cccc(F)c1)Nc1ccnn1C1CCN(C(=O)c2ccccn2)CC1 | 14.2% |
| CC(C)CCN1CCN(Cc2cnc(-c3ccccc3)s2)CC1CCO (stereo not drawn) | -56.6% |
| CN1CCN(c2ccc(NC(=O)c3cc4ccccc4o3)cc2)CC1 | -72.3% |
| O=C(Nc1cccnc1)c1cccnc1Cl | 4.09% |
| Cn1nc(NC(=O)C2CCC2C(=O)O)c2c(F)cccc21 (stereo not drawn) | -0.347% |
| O=c1c2ccccc2n(Cc2ccc(Cl)cc2)c(=O)n1Cc1ccco1 | 4.77% |
| COc1ccc(NC(=O)COC(=O)CN2C(=O)NC(C)(C)C2=O)cc1 | 2.55% |
| C/C=C\C=C\C(=O)N1CC2(CC(c3cccc(NC(=O)CC(c4ccccc4)c4ccccc4)c3)=NO2)C[C@H]1C(N)=O (stereo partly drawn) | 0.883% |
